Assay results reported in PubChem BioAssay (NCATS).
Records with an inconclusive call do not appear. Entries that show only a call come without a potency. Active and inactive are the calls of the source. Unless noted, calls follow the shape of the dose curve; as a rule, active = well fitted curve in the direction sought with a large enough effect; inconclusive = small, poorly fitted or top-dose-only effect, or another doubt; inactive = no such curve, though single readings can be large; an effect the other way counts as inactive or inconclusive.

System: not listed separately
Test: Primary qHTS for small molecule stabilizers of the endoplasmic reticulum resident proteome: Secreted ER Calcium Modulated Protein (SERCaMP) assay (AID 1508630)
Conditions: SH-SY5Y GLuc-SERCaMP (Gaussia luciferase released on ER calcium loss) secretion, thapsigargin, luminescence; series mostly up to 38.4 µM
Summary of the method: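 The SH-SY5Y reporter protocol was run at 3 concentrations up to 38.3 uM (primary) or 11 concentrations (follow-up): 16 h compound, 100 nM thapsigargin for 4 h, then extracellular luciferase luminescence.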

Compound	Potency
Cc1csc(-c2nnc(Nc3ccc(Oc4ncccc4-c4ccnc(N)n4)cc3)c3ccccc23)c1	inactive
Cc1ccc(C2=Nc3ccc(Cl)cc3OC2)cc1	inactive
CN1N=C(N)c2cn([C@@H]3O[C@H](COP(=O)(O)O)[C@@H](O)[C@@H]3O)c3ncnc1c23	inactive
Cc1cc(OCCCS(C)(=O)=O)cc(C)c1-c1cccc(COc2ccc3c(c2)OC[C@H]3CC(=O)O)c1	inactive
Cc1ccc(C(=O)N(CCCN)[C@@H](c2nc3cc(Cl)ccc3c(=O)n2Cc2ccccc2)C(C)C)cc1	inactive
C=CCc1cccc(C=NNC(=O)CN2CCN(Cc3ccccc3)CC2)c1O	inactive
CN(C)CCOc1cc(-c2cn[nH]c2)ccc1NC(=O)C1COc2ccccc2O1 (centres undefined)	inactive
CS(=O)(=O)c1ccc(C2=C(c3ccccc3)C(=O)OC2)cc1	inactive
CCN1CCN(c2ccc(Nc3cc(N(C)C(=O)Nc4c(Cl)c(OC)cc(OC)c4Cl)ncn3)cc2)CC1	inactive
Cc1cnc(CNC(=O)c2c(=O)c3ccc(N4CCCN(C)CC4)nc3n3c2sc2ccccc23)cn1	inactive
COc1ccc(-c2ccc3ncc4c(c3c2)n(-c2ccc(N3CCNCC3)c(C(F)(F)F)c2)c(=O)n4C)cn1	inactive
Nc1ncnc2c1c(-c1cccc(OCc3ccccc3)c1)cn2C1CC(CN2CCC2)C1 (centres undefined)	inactive
CC(C)Oc1cc(Nc2nc(N[C@@H](C)c3ccc(F)cn3)ncc2Cl)[nH]n1	inactive
Nc1[nH]nc2nnc(-c3c(-c4ccccc4)nn4ccccc34)cc12	inactive
CNC(=O)c1ccc2c(C(=Nc3cccc(CN(C)C)c3)c3ccccc3)c(O)[nH]c2c1	inactive
O=C(c1ccc(C(=O)N2CCC(N3CCCC3)CC2)c(Nc2ccccc2)c1)N1CCC(N2CCCC2)CC1	inactive
CNc1nc(Nc2ccc(C(=O)N3CCOCC3)cc2OC)ncc1Cl	inactive
Cn1c(=O)c(-c2c(Cl)cccc2Cl)cc2cnc(Nc3cccc(C(=O)O)c3)nc21	inactive
CSc1cccc(Nc2ncc3cc(-c4c(Cl)cccc4Cl)c(=O)n(C)c3n2)c1	inactive

Compound	Potency
N#CC1(c2cccc(C(=O)Nc3cc(Oc4ccc5nc(NC(=O)C6CC6)sc5n4)ccc3F)c2Cl)CC1	inactive
CN1C(=O)C(Cc2c[nH]c3ccccc23)NC1=S (centres undefined)	inactive
C[C@@H](N)c1ccc(C(=O)Nc2ccnc3[nH]ccc23)cc1	inactive
COc1ccc(CCN(C)CCCOc2ccc(S(=O)(=O)c3[nH]c4ccccc4c3C(C)C)cc2)cc1OC	inactive
O=C(CO)N1CCC(c2[nH]nc(-c3ccc(Cl)cc3)c2-c2ccncn2)CC1	inactive
COc1nccc(-c2c(-c3ccc(F)cc3)ncn2C2CCC(O)CC2)n1 (centres undefined)	inactive
O=C(O)c1nc(=O)[nH]c(=O)[nH]1	inactive
CC1(C)CC(=O)c2c(C(F)(F)F)nn(-c3ccc(C(N)=O)c(NC4CCC(O)CC4)c3)c2C1 (centres undefined)	inactive
CC(C)CNc1ccnc(NCc2csc(-c3ccccc3)n2)n1	inactive
O=C1CN2Cc3c(ccc(Cl)c3Cl)N=C2N1	inactive
COc1cc2c(cc1Cc1cccc(Cl)c1F)c(=O)c(C(=O)O)cn2[C@H](CO)C(C)C	inactive
Cc1ccc(C(=O)N(CCCN)[C@@H](c2oc3cc(Cl)ccc3c(=O)c2Cc2ccccc2)C(C)C)cc1	inactive
O=C(CC12CC3CC(CC(C3)C1)C2)Nc1cccc2nc(NCCNCCO)ccc12	inactive
CC(=O)Nc1cccc(-n2c(=O)n(C3CC3)c(=O)c3c(Nc4ccc(I)cc4F)n(C)c(=O)c(C)c32)c1	inactive
COC1CCC(C(=O)c2ccc3nc4c(cc3c2)CCCO4)CC1 (centres undefined)	inactive
CNC(=O)c1cc(Oc2ccc(NC(=O)Nc3ccc(Cl)c(C(F)(F)F)c3)c(F)c2)ccn1	inactive
Cc1cccc(Nc2nc(N[C@@H]3CCCC[C@H]3N)ncc2C(N)=O)c1	inactive
CN[C@@H](C)[C@H]1[C@H](O)C[C@@]2(C)[C@@H]3CC[C@H]4C(C)(C)[C@@H](NC)CC[C@@]45C[C@@]35CC[C@]12C	inactive
CCCCn1c(=O)n(Cc2ccccc2F)c(=O)c2[nH]c(Cc3ccc(NC(C)=O)cc3)nc21	inactive

Target: Cytochrome P450 2D6 (Homo sapiens) (UniProt P10635)
Test: Cytochrome P450 family 2 subfamily D member 6 (CYP2D6) small molecule antagonists: luciferase biochemical (cell-free) qHTS assay (AID 1645840; active = well fitted curve in the direction sought with a large enough effect in the repeat runs; an effect the other way counts as inactive or inconclusive; also: nearly all actives have a fitted effect of over 55% in size; also: potency is read from the fitted curve at half-maximal effect)
Conditions: P450-Glo CYP2D6 enzyme, luciferin luminescence, 1 h; series mostly up to 57.4 µM
Summary of the method: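 P450-Glo CYP2D6 system: proluciferin substrate converted by enzyme to luciferin, read by luminescence proportional to activity. Enzyme-substrate mix with compound 10 min at room temperature, then NADPH regeneration 1 h before detection reagent.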

Cytochrome P450 2D6 (Homo sapiens), sequence (P10635 whole entry, looked up): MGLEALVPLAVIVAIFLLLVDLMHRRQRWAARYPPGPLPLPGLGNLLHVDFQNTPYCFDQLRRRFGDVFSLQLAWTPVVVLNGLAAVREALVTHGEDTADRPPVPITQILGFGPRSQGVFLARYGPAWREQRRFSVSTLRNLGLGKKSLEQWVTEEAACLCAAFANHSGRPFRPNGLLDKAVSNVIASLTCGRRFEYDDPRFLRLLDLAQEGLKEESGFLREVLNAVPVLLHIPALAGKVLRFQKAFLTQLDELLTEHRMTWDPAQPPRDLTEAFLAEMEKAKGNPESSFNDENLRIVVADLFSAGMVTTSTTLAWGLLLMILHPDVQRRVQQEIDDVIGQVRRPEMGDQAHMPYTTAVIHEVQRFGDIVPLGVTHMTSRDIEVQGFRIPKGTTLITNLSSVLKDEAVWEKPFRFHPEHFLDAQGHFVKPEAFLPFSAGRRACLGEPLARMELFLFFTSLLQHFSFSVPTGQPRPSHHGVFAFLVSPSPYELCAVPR

Compound	Potency
Cc1csc(-c2nnc(Nc3ccc(Oc4ncccc4-c4ccnc(N)n4)cc3)c3ccccc23)c1	inactive
CN(C)CCOc1cc(-c2cn[nH]c2)ccc1NC(=O)C1COc2ccccc2O1 (centres undefined)	2.68 µM (active)
Cc1cnc(CNC(=O)c2c(=O)c3ccc(N4CCCN(C)CC4)nc3n3c2sc2ccccc23)cn1	inactive
COc1ccc(-c2ccc3ncc4c(c3c2)n(-c2ccc(N3CCNCC3)c(C(F)(F)F)c2)c(=O)n4C)cn1	inactive
Nc1ncnc2c1c(-c1cccc(OCc3ccccc3)c1)cn2C1CC(CN2CCC2)C1 (centres undefined)	12 µM (active)
Cn1c(=O)c(-c2c(Cl)cccc2Cl)cc2cnc(Nc3cccc(C(=O)O)c3)nc21	inactive
CSc1cccc(Nc2ncc3cc(-c4c(Cl)cccc4Cl)c(=O)n(C)c3n2)c1	inactive
C[C@@H](N)c1ccc(C(=O)Nc2ccnc3[nH]ccc23)cc1	inactive
COc1nccc(-c2c(-c3ccc(F)cc3)ncn2C2CCC(O)CC2)n1 (centres undefined)	inactive
CC(C)CNc1ccnc(NCc2csc(-c3ccccc3)n2)n1	1.2 µM (active)
Cc1cccc(Nc2nc(N[C@@H]3CCCC[C@H]3N)ncc2C(N)=O)c1	15.1 µM (active)
